This is an account of results in PubChem BioAssay (NCATS).

Structures are written as SMILES. Records with an inconclusive call do not appear. Active and inactive are the calls of the source. Unless noted, calls follow the shape of the full dose curve.

Experiment [1] concerns the target Glucocorticoid receptor (Homo sapiens) (UniProt P04150). Briefly: qHTS assay for small molecule agonists of glucocorticoid receptor signaling (AID 588532; active = well fitted curve in the direction sought with a large enough effect in the signal ratio, with a control signal flat; the % refers to the signal ratio;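 also: 100% = dexamethasone at 0.1 µM and 0% = DMSO only wells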). The following applies: HeLa MMTV-bla, beta-lactamase ratio, agonist, 18 h; activation: stronger effect = higher value, percent of dexamethasone control, DMSO zero. An outline of the steps:
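Cells were plated and rested 3-5 h at 37 C, compounds were added in titration and incubated 18 h, then CCF4 substrate was loaded for 2 h at RT before reading blue/green fluorescence. EC50 came from Hill-equation fitting.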
For orientation: In qHTS, concentration-response curves come from the screen itself.

Experiment [2] deals with Peroxisome proliferator-activated receptor delta (Homo sapiens) (UniProt Q03181). The experiment can be described thus: qHTS assay for small molecule agonists of peroxisome proliferator-activated receptor delta signaling (AID 588534).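 Also: 0% = DMSO basal wells and 100% = positive control agonist at 10 µM.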 In short, it runs like this: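 Titration series tested in agonist mode on beta-lactamase reporter cells; 18 hrs at 37 C after a 5 hr pre-incubation. Readout: CCF4 fluorescence, 2 hrs RT. Hill equation gives EC50 and maximal response.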
Sequence of Peroxisome proliferator-activated receptor delta (Homo sapiens) (Q03181 whole entry, looked up): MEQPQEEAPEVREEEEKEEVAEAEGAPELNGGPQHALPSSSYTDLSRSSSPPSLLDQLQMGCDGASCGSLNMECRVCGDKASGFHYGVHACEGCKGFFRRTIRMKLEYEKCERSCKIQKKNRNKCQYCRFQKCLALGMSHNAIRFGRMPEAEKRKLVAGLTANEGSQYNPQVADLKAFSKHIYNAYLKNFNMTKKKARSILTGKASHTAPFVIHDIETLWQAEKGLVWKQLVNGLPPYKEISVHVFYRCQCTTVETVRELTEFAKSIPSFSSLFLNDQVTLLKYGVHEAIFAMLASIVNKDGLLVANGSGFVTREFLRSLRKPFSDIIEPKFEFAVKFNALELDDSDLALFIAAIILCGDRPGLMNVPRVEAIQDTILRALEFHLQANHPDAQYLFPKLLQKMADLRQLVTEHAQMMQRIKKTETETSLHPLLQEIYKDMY

The nature of experiment [3]: qHTS assay for small molecule antagonists of peroxisome proliferator-activated receptor delta signaling (AID 588535; active = well fitted inhibition curve with a large enough effect in the signal ratio, with a control signal flat, not every such curve was filed as active; the % refers to the signal ratio;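 as to max response: cells co-treated with a PPAR-delta agonist as stimulator during compound exposure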). Particulars: HEK293T PPARd-UAS-bla, beta-lactamase FRET ratio, 18 h; 460 nm channel. An outline of the steps: (§1)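 Beta-lactamase reporter read-out (405 nm excitation, 460/530 nm emission) after CCF4 loading for 2 hrs at RT. HEK293T PPAR-delta-UAS-bla cells, 2% charcoal/dextran FBS, compounds for 18 hrs at 37 C. Hill fit gave IC50 and efficacy.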

The target of experiment [4] is Peroxisome proliferator-activated receptor delta (Homo sapiens) (UniProt Q03181). Described as above. In short, it runs like this: as §1
The target of experiment [5] is Vitamin D3 receptor (Homo sapiens) (UniProt P11473). Briefly: qHTS assay for small molecule agonists of vitamin D receptor signaling (AID 588543).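 Also: 0% = DMSO basal and 100% = reference agonist control.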 An outline of the steps:
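Agonist-mode beta-lactamase reporter: HEK293T VDR-UAS-bla cells in charcoal-stripped 2% FBS, compound series 16 h 37 C, CCF4 2 h RT. EC50 from Hill fit, scaled against DMSO and 50 nM calcitriol control.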

Experiment [6] deals with Thyroid hormone receptor beta (Homo sapiens) (UniProt P10828). Briefly: qHTS assay for small molecule agonists of thyroid hormone receptor beta signaling (AID 588545).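 Also: 0% = DMSO only and 100% = 10 nM T3.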 In short, it runs like this: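 Stimulation of a TR-driven beta-lactamase reporter was quantified in GripTite HEK 293 cells. Compound series ran for 18 hrs; curves were normalized to T3 and DMSO controls and fitted to yield EC50.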
Sequence of Thyroid hormone receptor beta (Homo sapiens) (P10828 whole entry, looked up): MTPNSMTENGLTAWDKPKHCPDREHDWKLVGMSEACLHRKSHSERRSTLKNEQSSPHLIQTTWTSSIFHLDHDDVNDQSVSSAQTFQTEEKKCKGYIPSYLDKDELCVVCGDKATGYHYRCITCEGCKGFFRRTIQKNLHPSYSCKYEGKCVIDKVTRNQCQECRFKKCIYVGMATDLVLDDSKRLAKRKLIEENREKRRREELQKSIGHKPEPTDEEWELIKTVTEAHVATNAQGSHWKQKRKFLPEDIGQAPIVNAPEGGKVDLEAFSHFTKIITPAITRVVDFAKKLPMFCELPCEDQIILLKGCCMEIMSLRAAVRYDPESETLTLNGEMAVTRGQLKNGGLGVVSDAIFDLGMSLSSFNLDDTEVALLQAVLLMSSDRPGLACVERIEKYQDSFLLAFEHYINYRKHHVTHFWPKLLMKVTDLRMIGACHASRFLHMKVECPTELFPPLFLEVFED

A short description of experiment [7]: qHTS assay for small molecule antagonists of retinoid X receptor alpha signaling (AID 588546; active = well fitted inhibition curve with a large enough effect in the signal ratio, with a control signal flat, not every such curve was filed as active; the % refers to the signal ratio;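 also: cells stimulated with 9-cis-retinoic acid as agonist; % is scaled to controls: 0 for no effect and ±100 for the full control effect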). The following applies: HEK293T RXRa-UAS-bla, beta-lactamase ratio, antagonist mode; measured here: W530 green channel, cytotoxicity proxy. An outline of the steps:
(§2)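 Beta-lactamase reporter inhibition, read as CCF4 fluorescence ratio (ex 405, em 460/530 nm) after 2 h at RT. HEK293T UAS-bla cells, 2500/well, were stimulated with 9-cis-RA at 500 or 100 nM final alongside test compound for 18 h at 37 C.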

Experiment [8] has as its target Thyroid hormone receptor beta (Homo sapiens) (UniProt P10828). The experiment can be described thus: qHTS assay for small molecule antagonists of thyroid hormone receptor beta signaling (AID 588547; active = well fitted inhibition curve with a large enough effect in the signal ratio, with a control signal flat, not every such curve was filed as active; the % refers to the signal ratio;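 also: cells stimulated with 0.4 nM T3 agonist during compound exposure; series mostly up to about 77 µM; % is scaled to controls: 0 for no effect and ±100 for the full control effect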). The following applies: TR-UAS-bla HEK293, beta-lactamase ratio, antagonist mode, 18 h. In short, it runs like this:
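TR-UAS-bla GripTite HEK293 cells in 2% charcoal/dextran FBS medium; compounds 0.59 nM to 92 uM with T3 at 0.4nM final, 18 h at 37 C. Beta-lactamase read by CCF4 fluorescence (460/530 nm); Hill fits gave IC50 and efficacy.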

Experiment [9] is described as follows: qHTS assay for small molecule activators of the p53 signaling pathway (AID 651743; active = well fitted activation curve with a large enough effect in the signal ratio, not every such curve was filed as active; the % refers to the signal ratio; also: series mostly up to about 92 µM; % of control where 0% means no effect). The following applies: HCT-116 p53RE-bla, beta-lactamase FRET ratio, 16 h; activation: stronger effect = higher value. In short, it runs like this: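 Reporter: beta-lactamase driven by p53 response elements, stably integrated in HCT-116 cells. Cells seeded at 4,000/well, 5 h preincubation, compound (DMSO) 16 h at 37 C; B/G FRET substrate 2 h RT; fluorescence intensity read.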

Experiment [10] in a line: qHTS assay for environmental chemicals that activate the Aryl hydrocarbon Receptor (AhR) signaling pathway (AID 651777; active = well fitted curve in the direction sought with a large enough effect; an effect the other way counts as inactive or inconclusive; also: % of control where 0% means no effect; nearly all actives have a fitted effect of over 15% in size). Particulars: 1A2-DRE human hepatoma cells, luciferase, 24 h; activation: stronger effect = higher value. An outline of the steps: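 Reporter gene assay: hepatoma cells with DRE/CYP1A2-luciferase, 24 hr compound incubation at 37 C, 5% CO2, luminescence after One-Glo (30 min, RT).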

Experiment [11] deals with Peroxisome proliferator-activated receptor alpha (Homo sapiens) (UniProt Q07869). Briefly: qHTS assay for small molecule agonists of the peroxisome proliferator-activated receptor alpha (PPARalpha) signaling pathway (AID 651778; active = well fitted curve in the direction sought with a large enough effect; an effect the other way counts as inactive or inconclusive; also: % of control where 0% means no effect). Particulars: PathHunter PPARalpha complementation, chemiluminescence, 6 h; max response: stronger effect = higher value. An outline of the steps: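 Enzyme-fragment complementation assay in which ligand-bound PPARalpha translocates and forms an active enzyme that generates chemiluminescence. Cells were plated overnight, exposed to compound for 6 hr at 37 C, and then given detection reagent for 60 min at room temperature.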
Sequence of Peroxisome proliferator-activated receptor alpha (Homo sapiens) (Q07869 whole entry, looked up, the tested form may be a part): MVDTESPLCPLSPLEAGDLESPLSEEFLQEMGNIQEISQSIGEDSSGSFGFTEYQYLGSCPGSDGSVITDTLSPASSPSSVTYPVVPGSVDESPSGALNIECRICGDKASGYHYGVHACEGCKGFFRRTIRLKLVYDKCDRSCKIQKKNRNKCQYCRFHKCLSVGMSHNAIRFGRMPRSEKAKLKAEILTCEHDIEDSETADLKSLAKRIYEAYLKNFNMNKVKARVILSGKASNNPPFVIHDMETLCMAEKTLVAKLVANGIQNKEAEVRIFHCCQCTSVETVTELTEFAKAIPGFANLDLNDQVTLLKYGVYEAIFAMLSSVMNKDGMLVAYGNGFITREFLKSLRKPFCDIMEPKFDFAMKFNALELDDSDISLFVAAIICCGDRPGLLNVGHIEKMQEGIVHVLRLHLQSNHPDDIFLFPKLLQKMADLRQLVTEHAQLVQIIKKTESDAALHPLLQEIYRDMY

Experiment [12] is described as follows: qHTS assay for small molecule agonists of the antioxidant response element (ARE) signaling pathway measured by Nrf2-dependant transcriptional activity (AID 720636; active = well fitted curve in the direction sought with a large enough effect in the repeat runs; an effect the other way counts as inactive or inconclusive;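 also: HepG2 cells with an ARE-driven luciferase reporter; % of control where 0% means no effect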). In short, it runs like this: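 Nrf2-dependent transcription is measured in ARE-luc HepG2 cells: compound is applied for 16 hr at 37 C after a 6 hr attachment period, and luciferase activity is quantified by luminescence using ONE-Glo.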

Experiment [13] is described as follows: qHTS assay for small molecule agonists of the antioxidant response element (ARE) signaling pathway measured by Nrf2-dependant transcriptional activity - cell viability counter screen (AID 720653; active = well fitted curve in the direction sought with a large enough effect in the repeat runs; an effect the other way counts as inactive or inconclusive; also: % is scaled to controls: 0 for no effect and ±100 for the full control effect). Particulars: ARE-bla HepG2 viability, CellTiter-Glo ATP luminescence, 16 h; max response: stronger effect = lower value. In short, it runs like this: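 ARE-bla HepG2 cells treated with compounds for 16 h at 37C; this counter screen measures viability as intracellular ATP by CellTiter-Glo luminescence after 30 min at room temperature.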

Experiment [14] is described as follows: qHTS assay for cell viability of HEK293 cells (AID 743288; active = well fitted curve in the direction sought with a large enough effect; an effect the other way counts as inactive or inconclusive; also: % is scaled to controls: 0 for no effect and ±100 for the full control effect; nearly all actives have a fitted effect of over 50% in size). Particulars: ATP luminescence (CellTiter-Glo), 18 h; max response: stronger effect = lower value. An outline of the steps: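 Readout is luciferase-coupled ATP content (CellTiter-Glo luminescence, 30 min room temperature) as a measure of metabolically competent cells. Parental HEK293 cells were plated 5 h or more before compound addition, then treated 18 h at 37 C.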

Experiment [15] is described as follows: qHTS assay for cell viability of the p53RE-bla HCT-116 cell line (AID 743292; active = well fitted curve in the direction sought with a large enough effect; an effect the other way counts as inactive or inconclusive; also: % is scaled to controls: 0 for no effect and ±100 for the full control effect; nearly all actives have a fitted effect of over 55% in size). An outline of the steps:
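ATP-based luminescence, 16 h compound exposure at 37 C, p53RE-bla HCT-116 cells at 4,000/well.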

Experiment [16] concerns the target Peroxisome proliferator-activated receptor gamma (Homo sapiens) (UniProt P37231). The experiment can be described thus: qHTS assay for small molecule agonists of peroxisome proliferator-activated receptor gamma signaling (AID 588536; active = well fitted curve in the direction sought with a large enough effect in the signal ratio, with a control signal flat, not every such curve was filed as active; the % refers to the signal ratio;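 also: 0% = DMSO basal wells and 100% = rosiglitazone at 2 µM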). An outline of the steps:
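Cells were plated and held 6–6.5 h at 37 C, then compounds were added as a titration series. After a further 16 h, CCF4 dye was loaded for 2 h at room temperature and emission at 460/530 nm recorded.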

Experiment [17] shares this target. The experiment can be described thus: qHTS assay for small molecule antagonists of peroxisome proliferator-activated receptor gamma signaling (AID 588537; active = well fitted inhibition curve with a large enough effect in the signal ratio, with a control signal flat, not every such curve was filed as active; the % refers to the signal ratio;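 also: reporter cells co-stimulated with 50 nM rosiglitazone agonist during compound treatment; % of control where 0% means no effect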). An outline of the steps: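 Read-out: CCF4 fluorescence (ex 405, em 460/530 nm) after 2 h at RT. Cells were HEK293 carrying a UAS-bla reporter and treated 16 h at 37 C with compound plus rosiglitazone (50 nM final). Normalized to rosiglitazone and DMSO.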

Experiment [18] deals with Vitamin D3 receptor (Homo sapiens) (UniProt P11473). Briefly: qHTS assay for small molecule antagonists of vitamin D receptor signaling (AID 588541). In short, it runs like this: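 VDR-UAS-bla HEK293T cells in 2% charcoal-stripped FBS were stimulated with 1-alpha,25-dihydroxyvitamin D3 (3 nM final) plus compound for 16 h at 37 C. The beta-lactamase CCF4 readout was normalized to 50 nM agonist and DMSO, and Hill fits gave IC50.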
Sequence of Vitamin D3 receptor (Homo sapiens) (P11473 whole entry, looked up): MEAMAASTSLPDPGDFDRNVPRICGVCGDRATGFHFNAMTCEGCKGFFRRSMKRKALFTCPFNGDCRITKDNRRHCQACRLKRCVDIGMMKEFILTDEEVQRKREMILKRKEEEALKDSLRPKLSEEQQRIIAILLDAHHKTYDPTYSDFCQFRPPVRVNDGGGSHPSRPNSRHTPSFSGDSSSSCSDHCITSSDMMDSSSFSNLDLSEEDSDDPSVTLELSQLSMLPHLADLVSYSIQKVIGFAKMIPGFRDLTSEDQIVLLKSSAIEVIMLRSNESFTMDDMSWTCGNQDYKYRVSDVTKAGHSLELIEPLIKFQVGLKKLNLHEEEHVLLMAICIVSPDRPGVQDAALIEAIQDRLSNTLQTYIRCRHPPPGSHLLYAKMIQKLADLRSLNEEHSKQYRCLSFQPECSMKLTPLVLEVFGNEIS

The target in experiment [19] is Retinoic acid receptor RXR-alpha (Homo sapiens) (UniProt P19793). Briefly: qHTS assay for small molecule agonists of retinoid X receptor alpha signaling (AID 588544).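 As to activation: 0% = DMSO basal wells and 100% = reference agonist.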
Sequence of Retinoic acid receptor RXR-alpha (Homo sapiens) (P19793 whole entry, looked up): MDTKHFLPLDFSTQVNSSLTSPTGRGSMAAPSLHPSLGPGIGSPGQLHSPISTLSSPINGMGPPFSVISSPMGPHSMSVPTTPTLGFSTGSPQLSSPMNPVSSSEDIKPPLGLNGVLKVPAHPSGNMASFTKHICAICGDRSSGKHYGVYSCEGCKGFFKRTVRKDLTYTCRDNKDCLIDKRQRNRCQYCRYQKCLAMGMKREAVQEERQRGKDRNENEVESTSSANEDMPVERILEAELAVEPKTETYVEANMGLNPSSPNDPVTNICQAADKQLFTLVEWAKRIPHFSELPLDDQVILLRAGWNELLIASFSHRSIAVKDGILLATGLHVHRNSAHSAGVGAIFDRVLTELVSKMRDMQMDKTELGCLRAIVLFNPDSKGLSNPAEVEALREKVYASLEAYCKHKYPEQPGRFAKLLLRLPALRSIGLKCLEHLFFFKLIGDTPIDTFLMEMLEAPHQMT
Experiment [20] shares this target. The experiment can be described thus: qHTS assay for small molecule antagonists of retinoid X receptor alpha signaling (AID 588546).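 Also: cells stimulated with 9-cis-retinoic acid as agonist; % is scaled to controls: 0 for no effect and ±100 for the full control effect.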 The following applies: HEK293T RXRa-UAS-bla, beta-lactamase ratio, antagonist mode. An outline of the steps:
as §2

The target of experiment [21] is Nuclear receptor subfamily 1 group I member 2 (Rattus norvegicus) (UniProt Q9R1A7). The experiment can be described thus: qHTS assay for small molecule activators of the rat pregnane X receptor (rPXR) signaling pathway (AID 651751; call rule not given here; also: 0% is about no effect). Particulars: rPXR reporter cells, luciferase (One-Glo), 24 h.
Sequence of Nuclear receptor subfamily 1 group I member 2 (Rattus norvegicus) (Q9R1A7 whole entry, looked up): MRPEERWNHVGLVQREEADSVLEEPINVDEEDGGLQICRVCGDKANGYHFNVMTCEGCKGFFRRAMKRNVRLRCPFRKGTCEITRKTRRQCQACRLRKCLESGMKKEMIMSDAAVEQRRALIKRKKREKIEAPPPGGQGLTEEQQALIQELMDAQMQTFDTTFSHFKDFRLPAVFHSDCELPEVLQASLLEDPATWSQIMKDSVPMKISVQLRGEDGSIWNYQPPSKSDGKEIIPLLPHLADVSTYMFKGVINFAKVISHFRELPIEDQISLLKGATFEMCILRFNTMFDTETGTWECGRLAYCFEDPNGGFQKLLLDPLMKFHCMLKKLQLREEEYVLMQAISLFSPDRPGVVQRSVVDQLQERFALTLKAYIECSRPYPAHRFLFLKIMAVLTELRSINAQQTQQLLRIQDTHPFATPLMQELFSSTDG
Experiment [22] is described as follows: qHTS assay for small molecule activators of the human pregnane X receptor (PXR) signaling pathway (AID 720659; call rule not given here; also: 0% is about no effect).
The nature of experiment [23]: qHTS assay for small molecule agonists of retinoid X receptor alpha signaling (AID 588544).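 As to activation: 0% = DMSO basal wells and 100% = reference agonist.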 Particulars: HEK293T RXRa-UAS-bla, beta-lactamase reporter, 18 h; 530 nm emission.

Sequence of Glucocorticoid receptor (Homo sapiens) (P04150 whole entry, looked up): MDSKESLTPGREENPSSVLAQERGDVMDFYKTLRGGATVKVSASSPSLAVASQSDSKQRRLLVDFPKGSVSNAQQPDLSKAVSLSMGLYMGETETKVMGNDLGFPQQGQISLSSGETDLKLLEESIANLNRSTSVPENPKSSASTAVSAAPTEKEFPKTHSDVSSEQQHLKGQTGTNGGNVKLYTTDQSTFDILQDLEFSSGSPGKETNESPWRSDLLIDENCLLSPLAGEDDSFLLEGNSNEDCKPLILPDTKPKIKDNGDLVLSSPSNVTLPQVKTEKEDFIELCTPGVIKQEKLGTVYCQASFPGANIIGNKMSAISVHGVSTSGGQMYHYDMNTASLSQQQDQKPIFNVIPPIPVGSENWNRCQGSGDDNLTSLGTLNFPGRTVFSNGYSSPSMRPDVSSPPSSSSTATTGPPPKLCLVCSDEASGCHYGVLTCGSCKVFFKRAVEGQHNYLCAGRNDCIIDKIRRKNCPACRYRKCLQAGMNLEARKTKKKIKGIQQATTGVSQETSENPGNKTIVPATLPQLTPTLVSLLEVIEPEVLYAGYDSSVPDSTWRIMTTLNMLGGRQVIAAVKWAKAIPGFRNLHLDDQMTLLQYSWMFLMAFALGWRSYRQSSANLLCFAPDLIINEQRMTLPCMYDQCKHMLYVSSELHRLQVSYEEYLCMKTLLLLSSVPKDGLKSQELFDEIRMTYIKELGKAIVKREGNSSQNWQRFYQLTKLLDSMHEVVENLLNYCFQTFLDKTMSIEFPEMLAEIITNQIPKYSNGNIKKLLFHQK
Sequence of Peroxisome proliferator-activated receptor gamma (Homo sapiens) (P37231 whole entry, looked up): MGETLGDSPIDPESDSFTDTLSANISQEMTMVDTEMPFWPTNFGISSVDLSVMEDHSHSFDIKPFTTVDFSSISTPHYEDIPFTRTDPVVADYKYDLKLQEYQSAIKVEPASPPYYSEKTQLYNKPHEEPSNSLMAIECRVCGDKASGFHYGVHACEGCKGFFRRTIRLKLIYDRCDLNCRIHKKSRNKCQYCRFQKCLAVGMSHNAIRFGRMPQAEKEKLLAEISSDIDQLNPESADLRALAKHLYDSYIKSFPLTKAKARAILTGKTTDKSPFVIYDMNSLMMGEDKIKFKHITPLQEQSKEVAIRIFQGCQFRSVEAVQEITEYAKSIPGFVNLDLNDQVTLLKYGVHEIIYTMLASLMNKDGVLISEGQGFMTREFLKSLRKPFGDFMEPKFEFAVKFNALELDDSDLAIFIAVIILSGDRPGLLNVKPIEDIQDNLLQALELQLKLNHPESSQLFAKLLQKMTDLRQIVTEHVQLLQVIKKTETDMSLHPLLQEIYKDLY

For the molecule `OC(c1ccc(Cl)cc1)(c1cncnc1)c1ccccc1Cl` (stereo not given), the activation was -10.1% (inactive) in experiment [1], -2.63% (inactive) in experiment [9] and 2.31% (inactive) in experiment [10]. In addition, the result in experiment [2] and in experiment [5] was inactive. The max response in experiment [3] is 31.8%; in experiment [7] it was 8.06%; in experiment [11] it was -4.62% (inactive); in [13], -4.24% (inactive); in experiment [14], -17.1% (inactive). The Potency entry in experiment [4], in [6], in experiment [12] and in experiment [15] was “inactive” in each case. Further, the activity change % (negative = inhibition) in experiment [8] was 5.6% (inactive).

In the case of `[CH3][Sn]([Cl])([Cl])[Cl]`, the activation in [1] was -3.55% (inactive); in [9], -2.75% (inactive). The max response is -4.62% in [3]; -11% in experiment [7]; -14.8% (inactive) in experiment [20]; 0.635% (inactive) in experiment [11]; -16% (inactive) in experiment [13]; -18.6% (inactive) in [14]. For the same molecule, the max response in experiment [21] was -7.26% (inactive). The Potency entry in experiment [4], in [16], in experiment [17], in [18], in [19] and in experiment [12] was “inactive” throughout. Moreover, the Potency result in [15] was “inactive”. Also, the call in [5] and in experiment [22] was inactive.

Regarding `CCc1cnc(C2=NC(C)(C(C)C)C(=O)N2)c(C(=O)O)c1` (stereo not given), the activation in experiment [1] is -7.69% (inactive); in experiment [10], -2.09% (inactive). The outcome in experiment [2], in experiment [5] and in experiment [22] was inactive. The max response in [3] is 6.03%; in [23], -15.1%; in experiment [13], 16.5% (inactive); in experiment [21], -2.79% (inactive). Further, the Potency result in experiment [4], in [16], in experiment [17], in experiment [18], in experiment [19] and in [6] was “inactive” throughout. The Potency result in experiment [12] is “inactive”. For the same molecule, the activity change % (negative = inhibition) in experiment [8] was -0.801% (inactive).
